Compounds with a hit are over-represented: about 1% of the library has one in this group of screens.
FadD28 binding – inhibitors of Mycobacterium tuberculosis FadD28 bisubstrate binding; FadD28 bisubstrate probe binding, fluorescence polarization; inhibition, % at 12.5 µM; actives 0.22% (n = 360,000); AID 588549; in the data active means inhibition above about 8.5%, passing the limit was not always enough; inconclusive means no clear call, values can overlap the other calls
Mtb hypoxia inh – reduces hypoxia-regulated biosensor signal in M. tuberculosis. M. tuberculosis hypoxia-regulated fluorescent reporter, fluorescence. fluorescence inhibition, % (concentration not given with the values). actives 0.1% (n = 300,000); in the data active means fluorescence inhibition mostly above about 23%, no sharp cut-off; inactive means mostly below about 17%
PrP UTR inh – inhibition of PrP 5' UTR reporter expression. cell-based PrP 5' UTR mRNA reporter, plate reader. inhibition, % (no concentration beside the values). actives 0.35% (n = 340,000); in the data active means inhibition above about 52%; further: 0 = median of the neutral control wells
BioA inh – BioA (M. tuberculosis) enzyme inhibition | purified M. tuberculosis BioA enzyme, plate reader | inhibition, % at 9.99 µM | actives 0.096% (n = 360,000) | AID 602481; in the data active means inhibition above about 40%; inconclusive means no clear call, values can overlap the other calls
PriA SSB inh – blocks PriA binding to SSB C-terminal tail; AlphaScreen SSBct-PriA binding, biotinylated peptide; inhibition, % at 33 µM; actives 0.6% (n = 430,000); in the data active means inhibition mostly above about 37%, no sharp cut-off; inactive means mostly below about 20%;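 further: plate controls were negative control peptide for no effect and reference peptide for full effect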
TcdB GH inh – inhibitors of Clostridioides difficile toxin B glycohydrolase | P18177 | TcdB glycohydrolase enzymatic assay, plate reader | inhibition, % at 9.99 µM | actives 0.24% (n = 350,000) | AID 652162; in the data active means inhibition above about 10%
Target sequence (P18177 whole entry, looked up): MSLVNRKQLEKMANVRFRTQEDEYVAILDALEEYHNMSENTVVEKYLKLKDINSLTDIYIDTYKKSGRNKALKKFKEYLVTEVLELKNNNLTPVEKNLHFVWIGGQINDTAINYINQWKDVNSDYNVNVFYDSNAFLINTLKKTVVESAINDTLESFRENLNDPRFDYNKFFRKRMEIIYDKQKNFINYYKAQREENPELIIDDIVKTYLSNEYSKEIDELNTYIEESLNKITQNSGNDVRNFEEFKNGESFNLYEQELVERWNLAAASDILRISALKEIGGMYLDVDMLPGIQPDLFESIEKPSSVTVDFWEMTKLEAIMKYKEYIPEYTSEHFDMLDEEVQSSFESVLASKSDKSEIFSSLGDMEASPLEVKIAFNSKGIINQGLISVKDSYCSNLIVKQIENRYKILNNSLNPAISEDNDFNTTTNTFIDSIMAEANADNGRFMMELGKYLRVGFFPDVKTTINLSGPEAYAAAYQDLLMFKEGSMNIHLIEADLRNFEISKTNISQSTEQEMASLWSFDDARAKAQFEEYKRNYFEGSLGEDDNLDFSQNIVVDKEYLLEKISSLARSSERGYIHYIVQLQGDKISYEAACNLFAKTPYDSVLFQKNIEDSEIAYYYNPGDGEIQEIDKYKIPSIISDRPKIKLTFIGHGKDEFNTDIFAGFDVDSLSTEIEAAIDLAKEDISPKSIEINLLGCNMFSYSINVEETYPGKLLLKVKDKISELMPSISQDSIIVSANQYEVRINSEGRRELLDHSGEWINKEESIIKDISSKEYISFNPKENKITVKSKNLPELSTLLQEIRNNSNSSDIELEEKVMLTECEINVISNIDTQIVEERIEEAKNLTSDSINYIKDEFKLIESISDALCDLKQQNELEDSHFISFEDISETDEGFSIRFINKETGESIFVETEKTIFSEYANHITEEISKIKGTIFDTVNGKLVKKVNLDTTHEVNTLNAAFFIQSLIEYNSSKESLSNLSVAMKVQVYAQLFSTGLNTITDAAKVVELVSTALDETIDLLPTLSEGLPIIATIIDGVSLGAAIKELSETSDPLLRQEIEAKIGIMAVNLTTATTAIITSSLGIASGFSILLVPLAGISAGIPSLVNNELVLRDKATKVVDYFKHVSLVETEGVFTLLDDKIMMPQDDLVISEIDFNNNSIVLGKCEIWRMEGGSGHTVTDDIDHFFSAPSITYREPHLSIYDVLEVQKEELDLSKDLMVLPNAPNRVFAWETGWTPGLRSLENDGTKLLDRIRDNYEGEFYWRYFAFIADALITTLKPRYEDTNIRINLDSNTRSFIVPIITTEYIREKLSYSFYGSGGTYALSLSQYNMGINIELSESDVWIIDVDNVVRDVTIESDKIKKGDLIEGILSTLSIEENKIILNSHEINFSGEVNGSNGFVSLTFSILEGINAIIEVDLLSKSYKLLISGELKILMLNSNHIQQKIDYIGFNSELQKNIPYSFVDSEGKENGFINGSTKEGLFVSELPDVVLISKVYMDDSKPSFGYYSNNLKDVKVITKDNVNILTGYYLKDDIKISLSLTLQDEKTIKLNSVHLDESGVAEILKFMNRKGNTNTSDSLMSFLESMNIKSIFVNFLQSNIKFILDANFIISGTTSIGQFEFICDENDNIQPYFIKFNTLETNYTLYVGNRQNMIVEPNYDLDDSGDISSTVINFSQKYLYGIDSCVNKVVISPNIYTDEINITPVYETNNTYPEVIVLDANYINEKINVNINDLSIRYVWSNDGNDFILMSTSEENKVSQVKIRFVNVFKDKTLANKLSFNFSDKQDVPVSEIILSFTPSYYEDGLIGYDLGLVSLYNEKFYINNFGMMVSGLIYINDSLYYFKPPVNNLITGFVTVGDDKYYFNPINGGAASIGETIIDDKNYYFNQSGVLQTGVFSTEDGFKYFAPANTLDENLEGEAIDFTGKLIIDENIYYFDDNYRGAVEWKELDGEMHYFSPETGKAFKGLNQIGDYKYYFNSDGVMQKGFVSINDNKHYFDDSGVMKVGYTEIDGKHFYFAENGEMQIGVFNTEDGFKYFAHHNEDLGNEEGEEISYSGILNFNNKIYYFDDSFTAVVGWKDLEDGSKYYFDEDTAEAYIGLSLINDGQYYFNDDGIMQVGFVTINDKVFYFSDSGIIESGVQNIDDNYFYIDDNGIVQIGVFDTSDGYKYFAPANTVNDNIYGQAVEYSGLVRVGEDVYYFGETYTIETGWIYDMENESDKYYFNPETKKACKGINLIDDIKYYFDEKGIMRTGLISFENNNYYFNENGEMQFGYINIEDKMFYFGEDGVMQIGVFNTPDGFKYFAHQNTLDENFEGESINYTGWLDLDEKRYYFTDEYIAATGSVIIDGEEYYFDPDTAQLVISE
An asterisk follows results filed as active; ? = inconclusive; . = not tested or not shown; + = active, no number; ! = a repeat was not active.

SMILES	FadD28 binding	Mtb hypoxia inh	PrP UTR inh	BioA inh	PriA SSB inh	TcdB GH inh
O=C(Nc1cccc([N+](=O)[O-])c1)Nc1ccc2c(c1)CCC2	6	6	-39	-1	-6	0
CCN1CCCc2cc(CCNC(=O)Nc3ccccc3)ccc21	.	.	.	.	63*	.
Cc1c(C(=O)c2ccccc2)c2ccccn2c1CCc1ccccn1	-4	-6	-8	.	2	13*
Cc1c(C(=O)O)cccc1-n1c(C)cc(C=NNc2ccc([N+](=O)[O-])cn2)c1C	.	17	.	.	.	.
O=C(NC(=S)/C(=C1\CCCCCN1)[N+](=O)[O-])c1ccccc1	-3	8	59*	-1	6	.
O=C(Nc1cc([N+](=O)[O-])ccc1N1CCOCC1)c1cccs1	1	-5	-12	-2	-10	3
CC1CCN(CCCn2c(=S)[nH]c3c(sc4ccccc43)c2=O)CC1	-3	-1	-31	2	1	11*
C[C@H](CO)N1C[C@H](C)[C@@H](CN(C)C(=O)Nc2ccc(C(F)(F)F)cc2)Oc2ccc(NC(=O)C3CCCCC3)cc2C1=O	-1	-14	-12	1	1	14*!
CC(=O)Nc1cccc(NC(=O)CSc2ccc(-c3ccccn3)nn2)c1	0	15	-21	.	13	0
O=S(=O)(c1ccccc1F)N1CCN(Cc2cc3c(cc2O)OCO3)CC1	.	7	-32	0	-5	-3
Cc1ccc(C(=O)NC2CC(C)(C)NC(C)(C)C2)cc1S(=O)(=O)N1CCCCC1	-2	6	-18	0	-6	-1
CSCCC(NC(=O)c1ccccc1Br)C(=O)NNC(=O)c1ccncc1 (stereo unspecified)	-1	27*	-35	-1	0	2
Cc1cccc(NC(=O)CSc2ccc(-c3ccccn3)nn2)c1	.	.	.	.	71*	.
COc1ccc2c(c1)-c1nc(N=Cc3ccc(O)c(OC)c3)sc1CC2	.	8	.	.	20	.
COc1ccc(NC(=O)C(=O)NCC2(c3cccs3)CCCC2)cc1OC	.	.	.	.	-3	.
Cc1cc(N)n(-c2nc(-c3ccccc3)cc(=O)[nH]2)n1	.	.	.	.	53*!	.
CN(C)S(=O)(=O)c1ccc(C(=O)OCC(=O)Nc2ccc3c(c2)OCO3)cc1	-2	21*	-7	-1	7	0
Cc1noc(-c2c(NC(=O)CSc3ccc(F)cc3)sc3c2CCOC3)n1	.	.	.	.	8	.
C[C@@H]1CN([C@H](C)CO)C(=O)c2cc(NC(=O)NC3CCCCC3)ccc2O[C@@H](C)CCCCO[C@H]1CN(C)S(=O)(=O)c1ccc(Cl)cc1	.	.	.	0	.	1
CCCCOc1ccc(N2C(=O)CC(N(O)c3ccccc3)C2=O)cc1 (stereo unspecified)	-3	9	-45	-2	-1	.
Oc1ccc(N=Cc2c[nH]c3ccccc23)cc1	.	.	.	.	46*	.
CCc1cccc2c(C(=O)CN3C(=O)C(=O)N(C4CCCC4)C3=O)c[nH]c12	14*	-4	-21	.	-7	2
Cc1ccc(CNc2nc3ccccc3n3cnnc23)cc1	-1	6	12	1	98*	1
Cc1ccc(N(C)S(=O)(=O)c2cc(-c3cnc(C4CC4)o3)ccc2C)cc1	1	.	-1	0	1	1
O=C(CC(F)(F)F)N1C[C@H]2[C@@H](c3ccccc31)[C@@H](CO)N2C(=O)C1CC1	.	.	.	-3	.	0
SMILES	FadD28 binding	Mtb hypoxia inh	PrP UTR inh	BioA inh	PriA SSB inh	TcdB GH inh
Cc1ccc2c([N+](=O)[O-])cccc2n1	-3	4	-12	.	-4	.
CCOC(=O)c1cccc(NC(=O)CCNS(=O)(=O)c2cccc3nonc23)c1	-4	-3	-13	1	-3	16*
COC(=O)C1=C(NC(=O)c2ccccc2I)CCS1	.	.	.	.	51*	.
O=C(c1ccc(F)cc1)C1CCN(Cc2ccccc2F)CC1	-3	.	.	0	.	1
O=C1C=C(c2ccc3[nH]ccc3c2)C[C@@H](c2ccc(F)cc2)C1	-5	.	-51	0	9	0
O=C(CN1C(=O)/C(=C\c2ccco2)SC1=S)Nc1ccc(O)cc1C(=O)O	36*	-3	-11	2	0	0
CCCN1CCCc2cc(CCNS(=O)(=O)c3ccc(C)cc3C)ccc21	.	.	.	.	41*	.
COc1ccc(C2C(C#N)=C(N)OC(C(C)(C)C)=C2C#N)cc1OC (stereo unspecified)	-11	8	13	3	-5	.
COc1ccc(C2C(C#N)=C(N)SC(N)=C2C#N)cc1OC	-2	6	-20	43*	-8	.
O=C(c1ccc(-n2cccc2)cc1)N1CCS[C@H](c2ccccc2)CC1	.	.	.	.	35*	.
Cc1cc(C)cc(OCCNS(=O)(=O)c2cc([N+](=O)[O-])ccc2Cl)c1	.	.	.	.	36*	.
N#Cc1cn(CC(=O)N2CCc3ccccc32)c2ccccc12	.	.	.	.	7	.
Cc1nc2ccc(NC(=O)N(C(C)C)C(C)C)cc2s1	-6	6	-23	0	-14	.
CCn1cc(CN2CCC(C(=O)Nc3cccc(-c4cccc(F)c4)c3)CC2)cn1	-4	7	-9	2	39*	1
CCCNC(=O)NC(=O)COC(=O)c1cccc(NS(=O)(=O)c2ccc(F)c(F)c2)c1	-2	12	-17	-1	0	4
COc1ccc(C2CC(=O)Oc3cc(OC)c(OC)c(OC)c32)cc1 (stereo unspecified)	0	-4	-11	1	-1	1
COCCn1c(SCCN2CCOCC2)nc2c1c(=O)[nH]c(=O)n2C	0	3	-16	-1	-19	0
O=c1[nH]c(-c2ccccn2)cs1	.	.	.	.	63*	.
CC(C)C12NC(=O)NC(=O)N1CCS2 (stereo unspecified)	-2	.	-14	.	-14	10*
NS(=O)(=O)c1ccc2c(c1)C(=O)c1ccccc1C2=O	.	.	.	.	11	.
Cc1ccc(C)c(Nc2c([N+](=O)[O-])cc(C(=O)N3CC(=O)Nc4ccccc43)cc2[N+](=O)[O-])c1	-2	1	1	.	53*	.
Oc1ccc(O)c(C=NNC(=S)NC2CC3CC2C2C=CCC32)c1 (stereo unspecified)	18*	.	.	0	.	0
CN(C)c1ccc(C(=S)N2CCOCC2)cc1	-2	5	-11	-3	-9	.
Cc1nnsc1C(=O)NCCCn1ccnc1-c1ccccc1	.	.	.	.	1	.
CC(C)(C)C1CCc2c(sc(NC(=O)CSc3ncn[nH]3)c2C#N)C1 (stereo unspecified)	-3	-9	3	-1	-4	.
SMILES	FadD28 binding	Mtb hypoxia inh	PrP UTR inh	BioA inh	PriA SSB inh	TcdB GH inh
Cc1ccccc1N/N=C/c1c(C)nc2ccccn12	1	.	1	1	.	0
COc1ccc(Cc2ccc(OC)c(N)c2)cc1N	-5	15	3	-1	16	2
CCN(CC)CCCNc1nc2ccccc2c2nc(-c3ccncc3)nn12	-7	50*	-16	0	-21	1
COc1cccc(/C=N/NC(=O)CSc2cccc3cccnc23)c1	0	.	-9	2	+	3
CCN(CC)CCN(C(=O)c1cc2ccccc2cc1OC)c1nc2ccc(OC)cc2s1	-12	-4	-3	-1	45*	3
Cc1ccc2cc3c(NC(=O)c4cccnc4)nn(C)c3nc2c1	-5	.	-21	1	-26	.
CCCCCCCCCCCCCCCC[N+](C)(C)CC	19*	18	-20	23	-27	2

High-throughput results (PubChem BioAssay)
